Measured values from PubChem BioAssay (NCI).
This is part of a sample that, as a whole, favours compounds with a hit. Of some 83,000 tested, about 20% had one in any assay.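 The endpoint reported here, percent growth, reads 100 for growth as untreated, 0 for no net growth and -100 for all cells dead.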 A number with no mark means an inactive call. Activity calls are given as the source filed them. How the source made its calls: active means growth percent below 10; inactive means the rest.

Legend:
Assay in all cases: NCI-60 one-dose screen, 48 h (100 = growth as untreated, 0 = no growth, -100 = all killed)
Conditions in all cases: 10 µM unless noted
SR leukemia = tested on: SR leukemia
RPMI-8226 leukemia = tested on: RPMI-8226 leukemia
OVCAR-8 ovarian = tested on: OVCAR-8 ovarian
OVCAR-5 ovarian = tested on: OVCAR-5 ovarian
OVCAR-4 ovarian = tested on: OVCAR-4 ovarian
SK-OV-3 ovarian = tested on: SK-OV-3 ovarian
IGROV1 ovarian = tested on: IGROV1 ovarian
OVCAR-3 ovarian = tested on: OVCAR-3 ovarian
HS 578T breast = tested on: HS 578T breast
NCI/ADR-RES ovarian = tested on: NCI/ADR-RES ovarian
T-47D breast = tested on: T-47D breast
BT-549 breast = tested on: BT-549 breast
MDA-MB-435 melanoma = tested on: MDA-MB-435 melanoma
SW-620 colon = tested on: SW-620 colon
MCF7 breast = tested on: MCF7 breast
HCT-116 colon = tested on: HCT-116 colon
HCC-2998 colon = tested on: HCC-2998 colon
KM12 colon = tested on: KM12 colon

SMILES | growth (SR leukemia) | growth (RPMI-8226 leukemia) | growth (OVCAR-8 ovarian) [%] | growth (OVCAR-5 ovarian) [%] | growth (OVCAR-4 ovarian) [%] | growth (SK-OV-3 ovarian) [%] | growth (IGROV1 ovarian) [%] | growth (OVCAR-3 ovarian) [%] | growth (HS 578T breast) [%] | growth (NCI/ADR-RES ovarian) | growth (T-47D breast) [%] | growth (BT-549 breast) [%] | growth (MDA-MB-435 melanoma) | growth (SW-620 colon) [%] | growth (MCF7 breast) [%] | growth (HCT-116 colon) [%] | growth (HCC-2998 colon) [%] | growth (KM12 colon) [%]
COc1ccc(/C=C/c2nc(Nc3ccc(S(=O)(=O)Nc4cc(C)on4)cc3)c3ccccc3n2)cc1 | 45.4% | 67.9% | 61.3 | 71.1 | 73.4 | 77.4 | 78 | 83.7 | 80.3 | 75.7% | 37.4 | 85.8 | 39.3% | 70 | 32.1 | 68.1 | 69.6 | –
CCOC(=O)C1=C(C)NC(SCc2cc(=O)oc3ccc(F)cc23)=N[C@@H]1c1cccc2ccccc12 | 83.5% | 90.5% | 89.5 | 119 | 102 | 92.5 | 99.4 | 92.4 | 106 | 98.7% | 82.4 | 102 | 99.1% | 101 | 84.3 | 76.9 | 105 | 97.7
Nc1nc(Nc2ccccc2SSc2ccccc2Nc2nc(N)nc(-c3ccc(C(F)(F)F)cc3)n2)nc(-c2ccc(C(F)(F)F)cc2)n1 | -5.23% (active) | 43.6% | 56 | 104 | 82 | 104 | 69.7 | 80.5 | 78.7 | 56.4% | 41.7 | 75.6 | 74.9% | 80.4 | 52.2 | 51 | 93.1 | 44.8
Cc1ccc(NS(=O)(=O)c2ccc(-c3cnc(C4CC4)o3)cc2)cc1C(F)(F)F | 28.6% | 55.2% | 78.5 | 93.2 | 69.4 | 86.8 | 51.8 | 24.5 | 69 | 43.3% | 55.1 | 63.8 | -4.02% (active) | 37.2 | 26.6 | 41.1 | 84.1 | –
Cn1c(-c2c(N)n(CCCN3CCOCC3)c3nc(C#N)c(C#N)nc23)nc2ccccc21 | -57.7% (active) | 5.09% (active) | 48.1 | 82 | 73.7 | 93.6 | 65.6 | 65.5 | 94.3 | 78.6% | 49.9 | 35.6 | 79.3% | 39.7 | 52.9 | 22.7 | 80 | 75.6
CC(Sc1nc2sc3c(c2c(=O)n1-c1ccc(Cl)cc1)CCCC3)C(=O)Nc1nc(-c2ccc(Br)cc2)cs1 (centres undefined) | 97.6% | 102% | 103 | 93.9 | 109 | 96.6 | 96 | 114 | 112 | 95.6% | 98.2 | 90.3 | 102% | 104 | 91.8 | 93.4 | 101 | 104
C=C1C(=O)O[C@H]2[C@H]1CC/C(CNC(=O)CCc1ccc(OC)cc1)=C\CC[C@@]1(C)O[C@@H]21 | 14.3% | 51.4% | 39.2 | 82 | 80 | 103 | 61.7 | 30.6 | 86.4 | 95.4% | 40.8 | 43.1 | 14.3% | 19 | 33.5 | 19.8 | 97.5 | 97.4
O=C(NNc1nc2c(F)cccc2n2cccc12)c1cnccn1 | 7.37% (active) | 10.6% | 21.1 | 39 | 28.1 | 28.4 | 21.1 | 23.2 | 77.3 | 3.12% (active) | 22.8 | 38 | 32% | 29 | 10.5 | 12.4 | 52.9 | 23.2
Nc1c(S(=O)(=O)O)cc2c3c(cccc13)C(=O)OC2=O | 114% | 106% | 97.6 | 118 | 94 | 110 | 63.7 | 95 | 99.2 | 93.8% | 96 | 104 | 102% | 99.8 | 94.8 | 98.6 | 102 | 92.5
NS(=O)(=O)c1ccc(CCn2c(SCC(=O)c3ccc(Cl)cc3)nc3ccccc3c2=O)cc1 | 100% | 107% | 107 | 108 | 103 | 107 | 107 | 109 | 101 | 98.6% | 95.3 | 99 | 102% | 103 | 91.8 | 97 | 87.7 | 102
COc1cc(/C(C)=C(\c2ccc(Cl)cc2)c2ccc(OCCN(C)C)cc2)ccc1F | 0.487% (active) | 12.2% | 73.9 | 75.3 | 45.9 | 111 | 35.3 | 59.4 | 71.7 | 69.4% | 61.2 | 76.2 | 39.6% | 49.8 | 31.7 | 46.8 | 25.1 | 44
Cn1ccc2c1CC1CN(Cc3ccco3)C(=O)C1C2C(=O)O (centres undefined) | 107% | 109% | 106 | 95 | 99.5 | 109 | 104 | 103 | 98.7 | 99% | 98.7 | 110 | 101% | 98.7 | 95.7 | 104 | 104 | –
CC1=C(C(=O)/C=C/c2ccc(N(C)C)cc2)C(c2ccccc2)NC(=S)N1 (centres undefined) | 96.8% | 101% | 102 | 102 | 107 | 111 | 98.9 | 109 | 98.2 | 100% | 101 | 118 | 102% | 98.8 | 99.2 | 101 | 108 | –
C=C(C)[C@@H]1CC[C@]2(C(=O)N3CCN(C)CC3)CC[C@]3(C)[C@H](CC[C@@H]4[C@@]5(C)C/C(=C/c6ccncc6)C(=O)C(C)(C)[C@@H]5CC[C@]43C)[C@@H]12 | 9.44% (active) | 20.7% | 49.1 | 88.8 | 53 | 88.8 | 74.8 | 53.3 | 61.8 | 57.9% | 48.3 | 66.3 | 56.4% | 39.6 | 19 | 17.6 | 62.5 | –
COc1ccccc1/C=C1\Oc2cc(OCCN3CCCC3)ccc2C1=O | -8.89% (active) | 82.2% | 91.8 | 86.2 | 93.9 | 98.2 | 97.3 | 96.2 | 80.6 | 90.9% | 90.1 | 84.2 | 94% | 74 | 68.1 | 47.1 | 75.8 | –
